# About 79,000 compounds went through this panel and 15% of them were active in at least one assay; those are over-represented in the sample as a whole. Values without a mark were called inactive. Calls of active or inactive are those of the source. Rule as the data show it: active = growth inhibition above about 70%; inactive = the rest.
# What was measured:
# [1] = NCI Yeast Anticancer Drug Screen. Data for the rad52 strain (AID 147);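 also: 0% = growth of vehicle-treated control cultures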; conditions: S. cerevisiae rad52 mutant growth inhibition, stronger effect = higher value
# In short: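 Here a repair-compromised yeast strain receives each compound; its growth is then quantified and normalised to vehicle-only controls.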
# [2] = NCI Yeast Anticancer Drug Screen. Data for the wt1 strain (AID 149);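 also: 0% = growth of vehicle-treated wt1 cultures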; conditions: S. cerevisiae wt1 strain (SPY 50644) growth inhibition, stronger effect = higher value
# In short: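 Measured: growth of wt1 yeast under compound versus vehicle treatment, reported as inhibition.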
# [3] = NCI Yeast Anticancer Drug Screen. Data for the rad50EPP+ strain (AID 151);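 also: 0% = growth of vehicle-treated control cultures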; conditions: S. cerevisiae rad50 mutant strain, stronger effect = higher value
# In short: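 Read-out is yeast growth inhibition relative to vehicle; cells used were the rad50EPP+ strain.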
# [4] = NCI Yeast Anticancer Drug Screen. Data for the mgt1 strain (AID 153); conditions: S. cerevisiae mgt1 mutant growth inhibition, stronger effect = higher value
# In short: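 Measured: inhibition of mgt1 yeast growth by compound, normalized to vehicle-treated cultures.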
# [5] = NCI Yeast Anticancer Drug Screen. Data for the rad50 strain (AID 155);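 also: 0% = growth of vehicle-only cultures of the same strain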; conditions: S. cerevisiae rad50 strain growth inhibition, stronger effect = higher value
# In short: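 Growth of the mutant yeast was measured after compound exposure and referenced to vehicle-treated cultures.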
# [6] = NCI Yeast Anticancer Drug Screen. Data for the mec2-1 strain (AID 157); conditions: S. cerevisiae mec2-1 strain, stronger effect = higher value
# In short: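 Using mec2-1 yeast: add compound, measure growth, express inhibition versus vehicle-treated cultures.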
# [7] = NCI Yeast Anticancer Drug Screen. Data for the rad14 strain (AID 159);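 also: 0% = growth of vehicle-treated control cultures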; conditions: S. cerevisiae rad14 strain growth inhibition, stronger effect = higher value
# In short: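 Here, inhibition of yeast growth was measured after compound exposure, using a strain with a genetic defect in DNA damage repair and vehicle-treated cultures as the reference.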
# [8] = NCI Yeast Anticancer Drug Screen. Data for the sgs1 mgt1 strain (AID 161);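 also: 0% = growth of cultures given vehicle only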; conditions: S. cerevisiae sgs1 mgt1 strain, stronger effect = higher value
# In short: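 This yeast growth screen uses a strain with defined DNA-repair lesions; compound-treated growth is compared with vehicle-treated growth.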
# [9] = NCI Yeast Anticancer Drug Screen. Data for the CLN2oe strain (AID 163);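 also: 0% = growth of vehicle-only control cultures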; conditions: S. cerevisiae CLN2oe strain, stronger effect = higher value
# In short: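 Whole-cell yeast growth assay. A strain engineered for altered cell-cycle control received compound, and inhibition relative to vehicle-treated cultures was recorded.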
# [10] = NCI Yeast Anticancer Drug Screen. Data for the cln2 rad14 strain (AID 165);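 also: 0% = growth equal to vehicle treated cultures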; conditions: S. cerevisiae cln2 rad14 strain, stronger effect = higher value
# In short: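 Yeast strain cln2 rad14, bearing defects in cell cycle control and DNA repair, serves as the test system; values reflect growth inhibition compared with vehicle.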
# [11] = NCI Yeast Anticancer Drug Screen. Data for the bub3 strain (AID 167); conditions: S. cerevisiae bub3 mutant strain, stronger effect = higher value
# In short: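 Whole-cell yeast assay. The mutant strain was incubated with compounds, and growth inhibition was determined by comparison with vehicle-treated cells.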
# [12] = NCI Yeast Anticancer Drug Screen. Data for the wt2 strain (AID 169);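 also: 0% = growth of vehicle-treated yeast cultures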; conditions: S. cerevisiae wt2 strain growth inhibition, stronger effect = higher value
# In short: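 Treated yeast vs. vehicle-treated yeast: growth inhibition determined.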
# [13] = NCI Yeast Anticancer Drug Screen. Data for the mlh1 strain (AID 171);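 also: 0% = growth of vehicle-treated control cultures of the same strain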; conditions: S. cerevisiae mlh1 strain growth inhibition, stronger effect = higher value
# In short: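 A yeast strain with a defined genetic lesion serves as the test organism. Cultures receive compound or vehicle, and growth is measured.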
# [14] = NCI Yeast Anticancer Drug Screen. Data for the sgs1 strain (AID 173);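 also: 0% = growth of vehicle-only control cultures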; conditions: S. cerevisiae sgs1 mutant, stronger effect = higher value
# In short: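 A genetically defined yeast mutant is incubated with the test compound, and its growth is compared to that of the same strain given vehicle.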
# [15] = NCI Yeast Anticancer Drug Screen. Data for the mlh1 rad18 strain (AID 175); conditions: S. cerevisiae mlh1 rad18 strain growth inhibition, stronger effect = higher value
# In short: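 Steps: expose repair-defective yeast to compound; measure growth; express inhibition against vehicle-treated controls.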
# [16] = NCI Yeast Anticancer Drug Screen. Data for the rad18 strain (AID 177); conditions: S. cerevisiae rad18 mutant growth inhibition, stronger effect = higher value
# In short: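 Measured value is growth inhibition of a yeast strain bearing a DNA repair alteration, referenced to vehicle-treated cells.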
# [17] = at 5.0 µM (retest, dose inferred, filed as 0.5)
# [18] = at 50.0 µM (retest, dose inferred, filed as 5.0)
smiles,measurement,setting,value
CC(C)c1ccc(NC(=S)NC(=O)c2ccccc2)cc1,growth inhibition,[1]; at 1.2 µM,-32%
same,growth inhibition,[1]; at 3.7 µM,-30%
same,growth inhibition,[1]; at 11.0 µM,-19%
same,growth inhibition,[1]; at 33.0 µM,12%
same,growth inhibition,[1]; at 100.0 µM,26%
same,growth inhibition,[2]; at 1.2 µM,-9%
same,growth inhibition,[2]; at 3.7 µM,-22%
same,growth inhibition,[2]; at 11.0 µM,4%
same,growth inhibition,[2]; at 33.0 µM,20%
same,growth inhibition,[2]; at 100.0 µM,41%
same,growth inhibition,[3]; at 1.2 µM,-2%
same,growth inhibition,[3]; at 3.7 µM,4%
same,growth inhibition,[3]; at 11.0 µM,47%
same,growth inhibition,[3]; at 33.0 µM,53%
same,growth inhibition,[3]; at 100.0 µM,58%
same,growth inhibition,[4]; at 1.2 µM,-27%
same,growth inhibition,[4]; at 3.7 µM,-23%
same,growth inhibition,[4]; at 11.0 µM,27%
same,growth inhibition,[4]; at 33.0 µM,52%
same,growth inhibition,[4]; at 100.0 µM,47%
same,growth inhibition,[5]; at 1.2 µM,-27%
same,growth inhibition,[5]; at 3.7 µM,-19%
same,growth inhibition,[5]; [17],10%
same,growth inhibition,[5]; at 11.0 µM,1%
same,growth inhibition,[5]; at 33.0 µM,31%
same,growth inhibition,[5]; [18],31%
same,growth inhibition,[5]; at 50.0 µM,52%
same,growth inhibition,[5]; at 100.0 µM,39%
same,growth inhibition,[6]; at 1.2 µM,-35%
same,growth inhibition,[6]; at 3.7 µM,-19%
same,growth inhibition,[6]; [17],0%
same,growth inhibition,[6]; at 11.0 µM,4%
same,growth inhibition,[6]; at 33.0 µM,23%
same,growth inhibition,[6]; [18],40%
same,growth inhibition,[6]; at 50.0 µM,42%
same,growth inhibition,[6]; at 100.0 µM,38%
same,growth inhibition,[7]; at 1.2 µM,-19%
same,growth inhibition,[7]; at 3.7 µM,0%
same,growth inhibition,[7]; at 11.0 µM,-3%
same,growth inhibition,[7]; at 33.0 µM,42%
same,growth inhibition,[7]; at 100.0 µM,30%
same,growth inhibition,[8]; [17],2%
same,growth inhibition,[8]; [18],69%
same,growth inhibition,[8]; at 50.0 µM,66.6%
same,growth inhibition,[9]; at 1.2 µM,-21%
same,growth inhibition,[9]; at 3.7 µM,-21%
same,growth inhibition,[9]; at 11.0 µM,-2%
same,growth inhibition,[9]; at 33.0 µM,56%
same,growth inhibition,[9]; at 100.0 µM,51%
same,growth inhibition,[10]; [17],17%
same,growth inhibition,[10]; [18],64%
same,growth inhibition,[10]; at 50.0 µM,40.9%
same,growth inhibition,[11]; at 1.2 µM,3%
same,growth inhibition,[11]; at 3.7 µM,41%
same,growth inhibition,[11]; [17],42%
same,growth inhibition,[11]; at 11.0 µM,78% (active)
same,growth inhibition,[11]; at 33.0 µM,86% (active)
same,growth inhibition,[11]; [18],87% (active)
same,growth inhibition,[11]; at 50.0 µM,76% (active)
same,growth inhibition,[11]; at 100.0 µM,80% (active)
same,growth inhibition,[12]; at 1.2 µM,-25%
same,growth inhibition,[12]; at 3.7 µM,-26%
same,growth inhibition,[12]; at 11.0 µM,-6%
same,growth inhibition,[12]; at 33.0 µM,46%
same,growth inhibition,[12]; at 100.0 µM,37%
same,growth inhibition,[13]; at 1.2 µM,-11%
same,growth inhibition,[13]; at 3.7 µM,2%
same,growth inhibition,[13]; at 11.0 µM,29%
same,growth inhibition,[13]; at 33.0 µM,60%
same,growth inhibition,[13]; at 100.0 µM,56%
same,growth inhibition,[14]; at 1.2 µM,-23%
same,growth inhibition,[14]; at 3.7 µM,-16%
same,growth inhibition,[14]; at 11.0 µM,15%
same,growth inhibition,[14]; at 33.0 µM,50%
same,growth inhibition,[14]; at 100.0 µM,55%
same,growth inhibition,[15]; [17],5%
same,growth inhibition,[15]; [18],59%
same,growth inhibition,[15]; at 50.0 µM,34%
Cc1cc2c3ccccc3c3ccccc3c2nn1,growth inhibition,[1]; at 1.2 µM,2%
same,growth inhibition,[1]; at 3.7 µM,21%
same,growth inhibition,[1]; at 11.0 µM,60%
same,growth inhibition,[1]; at 33.0 µM,74% (active)
same,growth inhibition,[1]; at 100.0 µM,80% (active)
same,growth inhibition,[2]; at 1.2 µM,-7%
same,growth inhibition,[2]; at 3.7 µM,-6%
same,growth inhibition,[2]; at 11.0 µM,-8%
same,growth inhibition,[2]; at 33.0 µM,-8%
same,growth inhibition,[2]; at 100.0 µM,-5%
same,growth inhibition,[3]; at 1.2 µM,13%
same,growth inhibition,[3]; at 3.7 µM,38%
same,growth inhibition,[3]; at 11.0 µM,56%
same,growth inhibition,[3]; at 33.0 µM,60%
same,growth inhibition,[3]; at 100.0 µM,52%
same,growth inhibition,[4]; at 1.2 µM,-4%
same,growth inhibition,[4]; at 3.7 µM,-6%
same,growth inhibition,[4]; at 11.0 µM,-5%
same,growth inhibition,[4]; at 33.0 µM,-4%
same,growth inhibition,[4]; at 100.0 µM,-6%
same,growth inhibition,[5]; at 1.2 µM,5%
same,growth inhibition,[5]; at 3.7 µM,25%
same,growth inhibition,[5]; [17],2%
same,growth inhibition,[5]; at 11.0 µM,72% (active)
same,growth inhibition,[5]; at 33.0 µM,83% (active)
same,growth inhibition,[5]; [18],77% (active)
same,growth inhibition,[5]; at 50.0 µM,94.7% (active)
same,growth inhibition,[5]; at 100.0 µM,79% (active)
same,growth inhibition,[6]; at 1.2 µM,2%
same,growth inhibition,[6]; at 3.7 µM,0%
same,growth inhibition,[6]; [17],-46%
same,growth inhibition,[6]; at 11.0 µM,10%
same,growth inhibition,[6]; at 33.0 µM,7%
same,growth inhibition,[6]; [18],-15%
same,growth inhibition,[6]; at 50.0 µM,21.8%
same,growth inhibition,[6]; at 100.0 µM,12%
same,growth inhibition,[7]; at 1.2 µM,3%
same,growth inhibition,[7]; at 3.7 µM,8%
same,growth inhibition,[7]; at 11.0 µM,15%
same,growth inhibition,[7]; at 33.0 µM,15%
same,growth inhibition,[7]; at 100.0 µM,15%
same,growth inhibition,[8]; [17],-61%
same,growth inhibition,[8]; [18],-15%
same,growth inhibition,[8]; at 50.0 µM,36.5%
same,growth inhibition,[9]; at 1.2 µM,-3%
same,growth inhibition,[9]; at 3.7 µM,-3%
same,growth inhibition,[9]; at 11.0 µM,1%
same,growth inhibition,[9]; at 33.0 µM,1%
same,growth inhibition,[9]; at 100.0 µM,0%
same,growth inhibition,[10]; [17],-59%
same,growth inhibition,[10]; [18],-24%
same,growth inhibition,[10]; at 50.0 µM,27.5%
same,growth inhibition,[11]; at 1.2 µM,-9%
same,growth inhibition,[11]; at 3.7 µM,-1%
same,growth inhibition,[11]; [17],-64%
same,growth inhibition,[11]; at 11.0 µM,7%
same,growth inhibition,[11]; at 33.0 µM,9%
same,growth inhibition,[11]; [18],-31%
same,growth inhibition,[11]; at 50.0 µM,29.1%
same,growth inhibition,[11]; at 100.0 µM,11%
same,growth inhibition,[12]; at 1.2 µM,-4%
same,growth inhibition,[12]; at 3.7 µM,-3%
same,growth inhibition,[12]; at 11.0 µM,-3%
same,growth inhibition,[12]; at 33.0 µM,-3%
same,growth inhibition,[12]; at 100.0 µM,-6%
same,growth inhibition,[13]; at 1.2 µM,5%
same,growth inhibition,[13]; at 3.7 µM,-6%
same,growth inhibition,[13]; at 11.0 µM,0%
same,growth inhibition,[13]; at 33.0 µM,1%
same,growth inhibition,[13]; at 100.0 µM,-3%
same,growth inhibition,[14]; at 1.2 µM,-3%
same,growth inhibition,[14]; at 3.7 µM,-6%
same,growth inhibition,[14]; at 11.0 µM,0%
same,growth inhibition,[14]; at 33.0 µM,12%
same,growth inhibition,[14]; at 100.0 µM,11%
same,growth inhibition,[15]; [17],-88%
same,growth inhibition,[15]; [18],-13%
same,growth inhibition,[15]; at 50.0 µM,60.4%
same,growth inhibition,[16]; at 1.2 µM,-2%
same,growth inhibition,[16]; at 3.7 µM,2%
same,growth inhibition,[16]; at 11.0 µM,10%
same,growth inhibition,[16]; at 33.0 µM,12%
same,growth inhibition,[16]; at 100.0 µM,10%

# — PubChem BioAssay (NCI)
